Results reported in PubChem BioAssay (NCATS).
Inconclusive results are not listed. A number with no mark means an inactive call. Calls come from the whole dose curve; as a rule, active = well fitted inhibition curve with a large enough effect; inconclusive = small, poorly fitted or top-dose-only effect; inactive = no such curve, though single readings can be large or run the other way.

tested on: Zika virus NS2B-NS3 protease (unlinked); experiment: Optimization of GU AMC qHTS for Zika virus inhibitors: Unlinked NS2B-NS3 protease assay (AID 1347151); conditions: recombinant ZIKV NS2B-NS3 protease, fluorogenic AMC substrate; series mostly up to 52.5 µM; activity change, negative = inhibition: at the top concentration;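 note: 0% = no-inhibitor control and -100% = no-enzyme control; nearly all actives have a fitted effect of over 80% in size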
Method in brief: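 Noncovalent complex of NS2B hydrophilic domain and NS3 protease domain, 25 nM final, in 10 mM Tris-HCl pH 8.0, 0.01% Tween 20. AMC fluorescence change over 15 min at room temperature was fitted to a 4-parameter Hill equation.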

SMILES	activity change, negative = inhibition [%]
NC(N)=NCc1cccc(I)c1	2.12
CN=C(N)NCCC[C@H](N)C(=O)O	0.641
O[C@@H](c1cc(C(F)(F)F)nc2c(C(F)(F)F)cccc12)[C@H]1CCCCN1	24.6
CCOC(=O)[C@H](CCc1ccccc1)N[C@@H](C)C(=O)N1[C@H](C(=O)O)C[C@H]2CCCC[C@@H]21	-1
CC(C)(C)NC[C@H](O)COc1nsnc1N1CCOCC1	2.83
C[C@H]1O[C@@H](O[C@H]2CC[C@@]3(C)[C@H](CC[C@@H]4[C@@H]3C[C@@H](O)[C@]3(C)[C@@H](C5=CC(=O)OC5)CC[C@]43O)C2)C[C@H](O)[C@@H]1O[C@H]1C[C@H](O)[C@H](O[C@H]2C[C@H](O)[C@H](O[C@@H]3O[C@H](CO)[C@@H](O)[C@H](O)[C@H]3O)[C@@H](C)O2)[C@@H](C)O1	-8.03
